Laboratory results as given in PubChem BioAssay (NCATS).
Results filed as inconclusive are left out. Active and inactive are the calls of the source. Calls come from the whole dose curve; as a rule, active = well fitted inhibition curve with a large enough effect; inconclusive = small, poorly fitted or top-dose-only effect; inactive = flat fitted curve, though single readings scatter.

Legend:
Test in all cases: qHTS profiling for inhibitors of Plasmodium falciparum proliferation (AID 504749); note: nearly all actives have a fitted effect of over 60% in size
Details in all cases: P. falciparum in erythrocytes, SYBR Green DNA, 72 h; series mostly up to 28.7 µM
ATS189 = test system: ATS189
Outline: (§1)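 Fluorescence of SYBR Green-bound parasite DNA, read at 485/535 nm, served as the growth measure. Infected erythrocytes were cultured with compound 72 h; artemisinin (0.29 uM) and DMSO wells defined the normalization range.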

ATS95 = test system: ATS95
Outline: as §1

C2A = test system: C2A
Outline: as §1

CP185 = test system: CP185
Outline: as §1

CP191 = test system: CP191
Outline: as §1

CP192 = test system: CP192
Outline: as §1

CP194 = test system: CP194
Outline: as §1

CP201 = test system: CP201
Outline: as §1

CP203 = test system: CP203
Outline: as §1

CP211 = test system: CP211
Outline: as §1

CP215 = test system: CP215
Outline: as §1

CP217 = test system: CP217
Outline: as §1

CP237 = test system: CP237
Outline: as §1

CP238 = test system: CP238
Outline: as §1

CP247 = test system: CP247
Outline: as §1

CP250 = test system: CP250
Outline: as §1

CP252 = test system: CP252
Outline: as §1

CP256 = test system: CP256
Outline: as §1

CP260 = test system: CP260
Outline: as §1

CP262 = test system: CP262
Outline: as §1

Measured: Potency
Potency is the fitted concentration of half-maximal effect.

CCn1cc(C(=O)O)c(=O)c2cnc(N3CCCC3)nc21
inactive: ATS189 | ATS95 | C2A | CP185 | CP191 | CP192 | CP194 | CP201 | CP203 | CP211 | CP215 | CP217 | CP237 | CP238 | CP247 | CP250 | CP252 | CP256 | CP260 | CP262

CCC(=O)c1c(O)cc(O)cc1O
inactive: ATS189 | ATS95 | C2A | CP185 | CP191 | CP192 | CP194 | CP201 | CP203 | CP211 | CP215 | CP217 | CP237 | CP238 | CP247 | CP250 | CP252 | CP256 | CP260 | CP262

C[C@@H]1C(=O)NC2=Nc3cccc(Cl)c3CN21
inactive: ATS189 | ATS95 | C2A | CP185 | CP191 | CP192 | CP194 | CP201 | CP203 | CP211 | CP215 | CP217 | CP237 | CP238 | CP247 | CP250 | CP252 | CP256 | CP260 | CP262

Cc1cc(=O)n(-c2ccccc2)n1C
inactive: ATS189 | ATS95 | C2A | CP185 | CP191 | CP192 | CP194 | CP201 | CP203 | CP211 | CP215 | CP217 | CP237 | CP238 | CP247 | CP250 | CP252 | CP256 | CP260 | CP262

CC(C)(C)CC(C)(C)c1ccc(OCCOCC[N+](C)(C)Cc2ccccc2)cc1
active: ATS189 7.08 µM | ATS95 3.98 µM | C2A 3.16 µM | CP185 3.55 µM | CP191 1.58 µM | CP192 4.26 µM | CP194 3.79 µM | CP201 4.78 µM | CP203 4.78 µM | CP211 4.26 µM | CP215 5.36 µM | CP217 4.47 µM | CP237 2.51 µM | CP238 4.47 µM | CP247 3.98 µM | CP250 4.47 µM | CP252 5.01 µM | CP256 4.47 µM | CP260 1.41 µM

CCCn1c(=O)[nH]c(=O)c2[nH]cnc21
inactive: ATS189 | ATS95 | C2A | CP185 | CP191 | CP192 | CP194 | CP201 | CP203 | CP211 | CP215 | CP217 | CP237 | CP238 | CP247 | CP250 | CP252 | CP256 | CP260 | CP262

N[C@H](Cc1c[nH]c2ccccc12)C(=O)O
inactive: ATS189 | ATS95 | C2A | CP185 | CP191 | CP192 | CP194 | CP201 | CP203 | CP211 | CP215 | CP217 | CP237 | CP238 | CP247 | CP250 | CP252 | CP256 | CP260 | CP262

C[C@H]1[C@H](NC(=O)/C(=N/OC(C)(C)C(=O)O)c2csc(N)n2)C(=O)N1S(=O)(=O)O (stereo in doubt)
inactive: ATS189 | ATS95 | C2A | CP185 | CP191 | CP192 | CP194 | CP201 | CP203 | CP211 | CP215 | CP217 | CP237 | CP238 | CP247 | CP250 | CP252 | CP256 | CP260 | CP262

CN1CCC[C@@H]1c1cccnc1
inactive: ATS189 | ATS95 | C2A | CP185 | CP191 | CP192 | CP194 | CP201 | CP203 | CP211 | CP215 | CP217 | CP237 | CP238 | CP247 | CP250 | CP252 | CP256 | CP260

CCCCCCCCCCCCCCCC[N+](C)(C)CC
active: ATS189 10 µM | ATS95 6.31 µM | C2A 3.55 µM | CP185 3.98 µM | CP191 3.98 µM | CP192 4.78 µM | CP194 6.01 µM | CP201 6.75 µM | CP203 10.7 µM | CP211 4.78 µM | CP215 9.53 µM | CP217 5.62 µM | CP237 4.47 µM | CP238 5.01 µM | CP247 4.47 µM | CP250 5.01 µM | CP252 5.01 µM | CP256 5.01 µM | CP260 2.82 µM | CP262 4.78 µM

O=C1CCC(c2ccc(-n3ccnc3)cc2)=NN1
inactive: ATS189 | ATS95 | C2A | CP185 | CP191 | CP192 | CP194 | CP201 | CP203 | CP211 | CP215 | CP217 | CP237 | CP238 | CP247 | CP250 | CP252 | CP256 | CP260 | CP262

NCCC(O)(P(=O)(O)O)P(=O)(O)O
inactive: ATS189 | ATS95 | C2A | CP185 | CP191 | CP192 | CP194 | CP201 | CP203 | CP211 | CP215 | CP217 | CP237 | CP238 | CP247 | CP250 | CP252 | CP256 | CP260 | CP262

O=C(Nc1ccc(Cl)c(Cl)c1)C1CC1
inactive: ATS189 | ATS95 | C2A | CP185 | CP191 | CP192 | CP194 | CP201 | CP203 | CP211 | CP215 | CP217 | CP237 | CP238 | CP247 | CP250 | CP252 | CP256 | CP260 | CP262
